The panel holds about 79,000 compounds, 15% with a hit somewhere; the sample as a whole holds those more often. Cut-off read from the data, not from the text of the source: active = growth inhibition above about 70%; inactive = the rest.
Columns and labels:
[1] = NCI Yeast Anticancer Drug Screen. Data for the rad52 strain (AID 147);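 note: 0% = growth of vehicle-treated control cultures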; conditions: S. cerevisiae rad52 mutant growth inhibition, hits give high values
Outline: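 The repair-mutant yeast strain was incubated with compounds, then growth was read and inhibition derived relative to vehicle.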

[2] = NCI Yeast Anticancer Drug Screen. Data for the wt1 strain (AID 149);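 note: 0% = growth of vehicle-treated wt1 cultures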; conditions: S. cerevisiae wt1 strain (SPY 50644) growth inhibition, hits give high values
Outline: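 Vehicle-normalised growth inhibition; strain wt1; compound exposure.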

[3] = NCI Yeast Anticancer Drug Screen. Data for the rad50EPP+ strain (AID 151);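 note: 0% = growth of vehicle-treated control cultures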; conditions: S. cerevisiae rad50 mutant strain, hits give high values
Outline: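 Vehicle-normalised growth inhibition; rad50EPP+ yeast strain, altered in DNA damage repair, compound-treated.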

[4] = NCI Yeast Anticancer Drug Screen. Data for the mgt1 strain (AID 153); conditions: S. cerevisiae mgt1 mutant growth inhibition, hits give high values
Outline: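 Vehicle-normalized growth inhibition is determined in mgt1 yeast, a strain selected for a defined alteration in DNA repair or cell cycle control.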

[5] = NCI Yeast Anticancer Drug Screen. Data for the rad50 strain (AID 155);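 note: 0% = growth of vehicle-only cultures of the same strain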; conditions: S. cerevisiae rad50 strain growth inhibition, hits give high values
Outline: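 A DNA repair-deficient yeast mutant serves as the test organism; compound-induced growth inhibition is calculated against vehicle-treated cells.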

[6] = NCI Yeast Anticancer Drug Screen. Data for the mec2-1 strain (AID 157); conditions: S. cerevisiae mec2-1 strain, hits give high values
Outline: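 Mutant yeast (mec2-1) grown with compound; growth inhibition relative to vehicle control reported.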

[7] = NCI Yeast Anticancer Drug Screen. Data for the rad14 strain (AID 159);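 note: 0% = growth of vehicle-treated control cultures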; conditions: S. cerevisiae rad14 strain growth inhibition, hits give high values
Outline: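 Vehicle-treated cultures served as the baseline for growth inhibition of a DNA repair-mutant yeast strain exposed to each compound.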

[8] = NCI Yeast Anticancer Drug Screen. Data for the sgs1 mgt1 strain (AID 161);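 note: 0% = growth of cultures given vehicle only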; conditions: S. cerevisiae sgs1 mgt1 strain, hits give high values
Outline: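 Percent growth inhibition was derived by comparing compound-exposed mutant yeast with vehicle-exposed cultures. The strain carries alterations in DNA damage repair.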

[9] = NCI Yeast Anticancer Drug Screen. Data for the CLN2oe strain (AID 163);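 note: 0% = growth of vehicle-only control cultures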; conditions: S. cerevisiae CLN2oe strain, hits give high values
Outline: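 Compounds are applied to yeast harbouring a defined cell-cycle control change; reduced growth compared with vehicle-treated controls gives the value.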

[10] = NCI Yeast Anticancer Drug Screen. Data for the cln2 rad14 strain (AID 165);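 note: 0% = growth equal to vehicle treated cultures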; conditions: S. cerevisiae cln2 rad14 strain, hits give high values
Outline: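 Readout is yeast growth inhibition versus vehicle-treated controls, using a strain with cln2 and rad14 alterations exposed to compound.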

[11] = NCI Yeast Anticancer Drug Screen. Data for the bub3 strain (AID 167); conditions: S. cerevisiae bub3 mutant strain, hits give high values
Outline: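 Inhibition values come from growth of compound-treated mutant yeast normalised to vehicle-treated controls.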

[12] = NCI Yeast Anticancer Drug Screen. Data for the wt2 strain (AID 169);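 note: 0% = growth of vehicle-treated yeast cultures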; conditions: S. cerevisiae wt2 strain growth inhibition, hits give high values
Outline: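 Against vehicle-treated controls, the growth of yeast exposed to each compound was compared, and the inhibition was recorded.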

[13] = NCI Yeast Anticancer Drug Screen. Data for the mlh1 strain (AID 171);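 note: 0% = growth of vehicle-treated control cultures of the same strain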; conditions: S. cerevisiae mlh1 strain growth inhibition, hits give high values
Outline: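 Measured: yeast growth. Reference: vehicle-treated controls. Organism: strain with a defined alteration affecting DNA damage repair or cell cycle control, treated with compound.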

[14] = NCI Yeast Anticancer Drug Screen. Data for the sgs1 strain (AID 173);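 note: 0% = growth of vehicle-only control cultures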; conditions: S. cerevisiae sgs1 mutant, hits give high values
Outline: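 Each compound was added to cultures of the altered yeast strain. Growth was recorded, and inhibition was derived by comparison with vehicle controls.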

[15] = NCI Yeast Anticancer Drug Screen. Data for the mlh1 rad18 strain (AID 175); conditions: S. cerevisiae mlh1 rad18 strain growth inhibition, hits give high values
Outline: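 Genetically defined yeast (DNA repair-deficient) exposed to compounds; growth inhibition determined relative to vehicle.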

[16] = NCI Yeast Anticancer Drug Screen. Data for the rad18 strain (AID 177); conditions: S. cerevisiae rad18 mutant growth inhibition, hits give high values
Outline: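 Vehicle-treated cultures served as the baseline for scoring compound-induced growth inhibition in DNA-repair-mutant yeast.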

[17] = at 5.0 µM (retest, dose inferred, filed as 0.5)
[18] = at 50.0 µM (retest, dose inferred, filed as 5.0)

Measured: growth inhibition

CCOC(=O)C1=C(C)NC(C)=C(C(=O)OCCNC(=O)c2ccc(N=[N+]=[N-])cc2)C1c1ccccc1C(F)(F)F (stereo not drawn)
inactive: [1]; at 1.2 µM 4% | [1]; at 3.7 µM 4% | [1]; at 11.0 µM 13% | [1]; at 33.0 µM 24% | [1]; at 100.0 µM 39% | [2]; at 1.2 µM 1% | [2]; at 3.7 µM 0% | [2]; at 11.0 µM -2% | [2]; at 33.0 µM 2% | [2]; at 100.0 µM 21% | [3]; at 1.2 µM -1% | [3]; at 3.7 µM 0% | [3]; at 11.0 µM 1% | [3]; at 33.0 µM 3% | [3]; at 100.0 µM -11% | [4]; at 1.2 µM -2% | [4]; at 3.7 µM -3% | [4]; at 11.0 µM -2% | [4]; at 33.0 µM 12% | [4]; at 100.0 µM 24% | [5]; at 1.2 µM 1% | [5]; at 3.7 µM -1% | [5]; [17] 3% | [5]; at 11.0 µM 17% | [5]; at 33.0 µM 39% | [5]; [18] 18% | [5]; at 50.0 µM 40.1% | [5]; at 100.0 µM 41% | [6]; at 1.2 µM 1% | [6]; at 3.7 µM 4% | [6]; [17] 1% | [6]; at 11.0 µM -2% | [6]; at 33.0 µM 13% | [6]; [18] -46% | [6]; at 50.0 µM 53.3% | [6]; at 100.0 µM 47% | [7]; at 1.2 µM 0% | [7]; at 3.7 µM -4% | [7]; at 11.0 µM 3% | [7]; at 33.0 µM 8% | [7]; at 100.0 µM 22% | [8]; [17] 5% | [8]; [18] 51% | [8]; at 50.0 µM 9.9% | [9]; at 1.2 µM -3% | [9]; at 3.7 µM -2% | [9]; at 11.0 µM -2% | [9]; at 33.0 µM 25% | [9]; at 100.0 µM 53% | [10]; [17] 4% | [10]; [18] 19% | [10]; at 50.0 µM 2.85% | [11]; at 1.2 µM -8% | [11]; at 3.7 µM -7% | [11]; [17] -42% | [11]; at 11.0 µM -5% | [11]; at 33.0 µM 4% | [11]; [18] 29% | [11]; at 50.0 µM 57.4% | [11]; at 100.0 µM 31% | [12]; at 1.2 µM 0% | [12]; at 3.7 µM -2% | [12]; at 11.0 µM 0% | [12]; at 33.0 µM 5% | [12]; at 100.0 µM 19% | [13]; at 1.2 µM 6% | [13]; at 3.7 µM -5% | [13]; at 11.0 µM -1% | [13]; at 33.0 µM 9% | [13]; at 100.0 µM 28% | [14]; at 1.2 µM 1% | [14]; at 3.7 µM -2% | [14]; at 11.0 µM 1% | [14]; at 33.0 µM 32% | [14]; at 100.0 µM 65% | [15]; [17] 2% | [15]; [18] 43% | [15]; at 50.0 µM 32.5% | [16]; at 1.2 µM 3% | [16]; at 3.7 µM -4% | [16]; at 11.0 µM 4% | [16]; at 33.0 µM 8% | [16]; at 100.0 µM 23%

Source: PubChem BioAssay (NCI)
